# Test results: PubChem BioAssay
# Where “and” joins values, the source holds several entries; their conditions need not be identical. Equal values may be shown once. Calls of active or inactive are those of the source. Unless noted, no stated cut-off is given here; in the data, active means inhibition above about 80%; inactive means the rest.
# Experiments:
# [1] = growth inhibition, single agent or in combination, cell-based, chromothripsis tumors, cisplatin or BGB combos (AID 1671449); settings: LFS_MB_P medulloblastoma cells;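 further: cells exposed for 96 hours; 0% = vehicle DMSO and 100% = killing by high DMSO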
# [2] = growth inhibition, single agent and combos, cell-based, chromothripsis tumors, cisplatin or BGB combos (AID 1671450); settings: HDN33 neuroblastoma cells, stronger effect = higher value;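 further: cells exposed to compound for four days; 0% = vehicle DMSO and 100% = cell killing by high DMSO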
# [3] = growth inhibition, single agents and combos, ICB984, cell-based, cisplatin or BGB combos, synergistic combos for chromothripsis tumors (AID 1671451; call rule not given here;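 further: cells exposed for 96 hours before readout; 0% = vehicle DMSO and 100% = killing by high DMSO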); settings: ICB984 medulloblastoma cells, drug combinations, stronger effect = higher value
# [4] = growth inhibition, single agents and combos, LFS_MB_1R, cell-based, cisplatin or BGB combos, synergistic combos for chromothripsis tumors (AID 1671452); settings: LFS_MB_1R medulloblastoma cells, stronger effect = higher value;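 further: cells exposed for 96 hours before readout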
# [5] = growth inhibition, single agents and combos, HTB85, cell-based, BGB or cisplatin IC20 combos, synergistic combos for chromothripsis tumors (AID 1671453); settings: HTB85 osteosarcoma cells, drug combinations, stronger effect = higher value;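 further: cells exposed for 96 hours before readout; 0% = vehicle DMSO and 100% = high DMSO killing control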
# [6] = growth inhibition, single agents and combos, CRL2098, cell-based, BGB or cisplatin IC20 combos, synergistic combos for chromothripsis tumors (AID 1671454); settings: CRL2098 osteosarcoma cells, drug combinations, stronger effect = higher value;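 further: cells exposed for 96 h before readout; 0% = vehicle DMSO and 100% = killing by high DMSO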
# [7] = growth inhibition, single agents and combos, HD-MB03, cell-based, BGB or cisplatin IC20 combos, synergistic combos for chromothripsis tumors (AID 1671455; in the data active means inhibition above about 83%;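 further: 0% = vehicle DMSO and 100% = high DMSO as cytotoxic control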); settings: HD-MB03 medulloblastoma cells, stronger effect = higher value
# [8] = growth inhibition, single agents and combos, UWB1.289, cell-based, BGB or cisplatin combos, synergistic combos for chromothripsis tumors (AID 1671456); settings: UWB1.289 ovarian carcinoma cells, stronger effect = higher value;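 further: cells exposed to compound for four days; 0% = vehicle DMSO and 100% = killing by high DMSO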
# [9] = growth inhibition, single agents and combos, LFS_MB_2R, cell-based, cisplatin combos, synergistic combos for chromothripsis tumors (AID 1671457); settings: LFS_MB_2R medulloblastoma cells, stronger effect = higher value;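 further: cells exposed to compound for four days before readout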
# [10] = growth inhibition, MDA-MB-436, cell-based, BGB or cisplatin combos, synergistic combos for chromothripsis tumors (AID 1671458; call rule not given here;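 further: cells exposed for 96 hours; 0% = vehicle DMSO and 100% = killing by high DMSO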); settings: MDA-MB-436 breast carcinoma growth inhibition, drug combinations, stronger effect = higher value
# [11] = UWB1.289_BRCA1 ovarian cancer growth, cell-based, BGB or cisplatin combinations (AID 1671459); settings: UWB1.289 BRCA1 ovarian carcinoma, drug combinations, stronger effect = higher value
# [12] = drug combination toxicity in non-malignant astrocytes – cell-based, BGB or cisplatin IC20 combos, cytotoxicity control for chromothriptic childhood tumor combination screen (AID 1671460); settings: Human astrocytes, viability inhibition, drug combinations, at 0.5 µM, stronger effect = higher value;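 further: cells exposed to compounds for 96 hours before viability readout; 0% = vehicle and 100% = killing control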
# [13] = BT084 cell growth, single and combined drugs, ICGC_MB145, cisplatin and BGB IC40 combos (AID 1671461); settings: BT084 medulloblastoma cells, drug combinations, stronger effect = higher value;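 further: cells exposed to drugs for 96 hours; 0% = vehicle DMSO and 100% = high DMSO full killing control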
# [14] = RCMB18 cell growth, single agent and combined, cisplatin and BGB IC40 combos (AID 1671462); settings: RCMB18 medulloblastoma cells, stronger effect = higher value;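 further: cells exposed to compound for four days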
# [15] = CRL1545 cell growth, single agent and combined, cisplatin and BGB IC20 combos (AID 1671464); settings: CRL1545 osteosarcoma cells, stronger effect = higher value;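 further: cells exposed to compound for 96 hours before readout; 0% = vehicle DMSO and 100% = high DMSO killing control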
# [16] = galactose survival enhancers in mitochondrial complex I cybrids – cell-based, galactose medium, ATP luminescence, primary screen (AID 1645843;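 active means z-score of at least 1.8 in each of two replicates, scored against plate mean and spread of sample wells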;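 further: positive z means more ATP and so rescue of galactose-driven cybrid death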); settings: complex I mutant cybrid cells, 72 h, stronger effect = higher value
# [17] = at 0.5 µM, stronger effect = higher value
# [18] = measured here: combination with BGB IC20, at 0.005 µM
# [19] = measured here: combination with BGB IC40, at 0.005 µM
# [20] = measured here: combination with BGB IC40, at 0.05 µM
# [21] = measured here: combination with cisplatin, at 0.5 µM, stronger effect = higher value
# [22] = measured here: combination with cisplatin, at 5 µM, stronger effect = higher value
# [23] = measured here: with BGB IC20 combination, at 0.5 µM
# [24] = measured here: with cisplatin IC20 combination, at 0.5 µM
# [25] = measured here: 5 uM single agent, at 5 µM
# [26] = measured here: combination with cisplatin, at 0.5 µM
# [27] = measured here: combination with cisplatin, at 5 µM
# [28] = measured here: with BGB IC20, at 0.5 µM
# [29] = measured here: with BGB IC20, at 5 µM
# [30] = measured here: with cisplatin IC20, at 0.5 µM
# [31] = measured here: with cisplatin IC20, at 5 µM
# [32] = measured here: combination with BGB at IC20, at 0.5 µM
# [33] = measured here: combination with cisplatin at IC20, at 0.5 µM
# [34] = measured here: combo with BGB at IC20, at 0.5 µM
# [35] = measured here: combo with cisplatin at IC20, at 0.5 µM
# [36] = measured here: inhibition with BGB combination, at 0.05 µM
# [37] = measured here: inhibition with cisplatin combination, at 0.05 µM
# [38] = measured here: BGB combination, at 0.5 µM
# [39] = measured here: BGB combination, at 5 µM
# [40] = measured here: cisplatin combination, at 0.5 µM
# [41] = measured here: cisplatin combination, at 5 µM
# [42] = BGB combination, concentration series, at 5 µM
# [43] = cisplatin combination, concentration series, at 5 µM
# [44] = measured here: combo with BGB IC20
# [45] = measured here: combo with cisplatin IC20
# [46] = cisplatin combination, at 0.5 µM
# [47] = measured here: BGB IC40 combination 0.05 uM, at 0.05 µM
# [48] = measured here: BGB IC40 combination, at 0.05 µM
structure (smiles),measurement,setting,value
CC1OC(CC(=O)O)CC2=C1C(=O)c1c(O)cccc1C2=O (configuration not stated),inhibition,[1]; [17],13.6% (inactive)
same,inhibition,[1]; [18],-20.4%
same,inhibition,[1]; [19],-16.6%
same,inhibition,[1]; [20],120%
same,inhibition,[1]; [21],28.7%
same,inhibition,[1]; [22],128%
same,inhibition,"[2]; BGB combo, at 5 µM",100%
same,inhibition,[2]; at 0.5 µM,99.9% (active)
same,inhibition,"[2]; cisplatin combo, at 5 µM",99.9%
same,inhibition,[2]; [23],99.9%
same,inhibition,[2]; [24],99.9%
same,inhibition,"[2]; single agent, at 5 µM",99.9%
same,inhibition,"[3]; BGB IC20 combo, at 0.005 µM",101%
same,inhibition,"[3]; BGB IC40 combo, at 0.005 µM",102%
same,inhibition,"[3]; BGB IC40 combo, at 0.05 µM",102%
same,inhibition,[3]; at 0.5 µM,0.28% (inactive)
same,inhibition,"[3]; cisplatin combo, at 0.05 µM",102%
same,inhibition,"[3]; cisplatin combo, at 0.5 µM",10.8%
same,inhibition,"[3]; cisplatin combo, at 5 µM",102%
same,inhibition,[3]; [25],98.7%
same,inhibition,[4]; at 0.5 µM,106% (active)
same,inhibition,[4]; [20],101%
same,inhibition,[4]; [26],111%
same,inhibition,[4]; [27],106%
same,inhibition,[5]; at 0.5 µM,99.9% (active)
same,inhibition,[5]; [28],100%
same,inhibition,[5]; [29],100%
same,inhibition,[5]; [30],99.9%
same,inhibition,[5]; [31],99.7%
same,inhibition,"[5]; single agent, at 5 µM",99.7%
same,inhibition,[6]; at 0.5 µM,100% (active)
same,inhibition,[6]; [32],100%
same,inhibition,[6]; [33],100%
same,inhibition,[7]; at 0.5 µM,99.8% (active)
same,inhibition,[7]; [34],99.9%
same,inhibition,[7]; [35],99.8%
same,inhibition,[8]; at 0.5 µM,102% (active)
same,inhibition,[8]; [36],65.9%
same,inhibition,[8]; [37],91.2%
same,inhibition,[9]; at 0.5 µM,106% (active)
same,inhibition,[9]; [26],105%
same,inhibition,[9]; [27],105%
same,inhibition,[10]; at 0.5 µM,102% (active)
same,inhibition,[10]; [38],103%
same,inhibition,[10]; [39],103%
same,inhibition,[10]; [40],101%
same,inhibition,[10]; [41],109%
same,inhibition,[11]; [42],121%
same,inhibition,[11]; at 0.5 µM,111% (active)
same,inhibition,[11]; [43],132%
same,inhibition,[12],102% (active)
same,inhibition,[12]; [44],105%
same,inhibition,[12]; [45],101%
same,inhibition,[13]; at 0.5 µM,106% (active)
same,inhibition,[13]; [46],108%
same,inhibition,"[13]; cisplatin combination, at 5 µM",110%
same,inhibition,[13]; [47],67.7%
same,inhibition,"[13]; single agent, at 5 µM",107%
same,inhibition,[14]; at 0.5 µM,99.3% (active)
same,inhibition,"[14]; cisplatin combo, at 5 µM",103%
same,inhibition,[14]; [48],97.5%
same,inhibition,[14]; [26],102%
same,inhibition,"[14]; single agent, at 5 µM",101%
same,inhibition,[15]; at 0.5 µM,99.9% (active)
same,inhibition,[15]; [23],99.9%
same,inhibition,[15]; [24],99.9%
same,inhibition,"[15]; single agent, at 0.05 µM",99.9%
same,inhibition,"[15]; single agent, at 5 µM",99.9%
CC(=O)NCCC1CCN(C(=O)C(C)(C)Oc2cc(C)ccc2Cl)CC1,z-score,[16],-0.545 (inactive)
Nc1cc(F)ccc1NC(=O)/C=C/c1cnn(C/C=C/c2ccccc2)c1,inhibition,[1]; [17],19.7% (inactive) and -29.8% (inactive)
same,inhibition,[1]; [18],-27.4% and -4.91%
same,inhibition,[1]; [19],89.6% and -23%
same,inhibition,[1]; [20],10.4% and 0.325%
same,inhibition,[1]; [21],-17.2% and -44.8%
same,inhibition,[1]; [22],-14.4% and -23.8%
same,inhibition,"[2]; BGB combo, at 5 µM",-55.4% and -3.94%
same,inhibition,[2]; at 0.5 µM,-46.1% (inactive) and -1.14% (inactive)
same,inhibition,"[2]; cisplatin combo, at 5 µM",-62.1% and 12.2%
same,inhibition,[2]; [23],-50.1% and 0.078%
same,inhibition,[2]; [24],-34.6% and -2.05%
same,inhibition,"[2]; single agent, at 5 µM",-50.8% and -2.21%
same,inhibition,"[3]; BGB IC20 combo, at 0.005 µM",-16.5% and -7.2%
same,inhibition,"[3]; BGB IC40 combo, at 0.005 µM",-16% and 5.39%
same,inhibition,"[3]; BGB IC40 combo, at 0.05 µM",-9.88% and 2.13%
same,inhibition,[3]; at 0.5 µM,-33.8% (inactive) and -9.71% (inactive)
same,inhibition,"[3]; cisplatin combo, at 0.05 µM",-15.5% and -1.74%
same,inhibition,"[3]; cisplatin combo, at 0.5 µM",-45.9% and -17.3%
same,inhibition,"[3]; cisplatin combo, at 5 µM",-20.4% and -41.2%
same,inhibition,[3]; [25],-25.9% and -12.4%
same,inhibition,[4]; at 0.5 µM,-30.2% (inactive) and -13.5% (inactive)
same,inhibition,[4]; [20],-20% and -25.7%
same,inhibition,[4]; [26],-51.6% and -12%
same,inhibition,[4]; [27],-19.1% and 0.402%
same,inhibition,[5]; at 0.5 µM,-30% (inactive) and 0.99% (inactive)
same,inhibition,[5]; [28],-21.5% and 1.42%
same,inhibition,[5]; [29],-17.1% and -19.7%
same,inhibition,[5]; [30],-35.4% and -2.87%
same,inhibition,[5]; [31],19.9% and 1.46%
same,inhibition,"[5]; single agent, at 5 µM",-33.7% and -0.677%
same,inhibition,[6]; at 0.5 µM,-90.2% (inactive) and -24% (inactive)
same,inhibition,[6]; [32],-110% and -20.4%
same,inhibition,[6]; [33],-83.6% and -21.7%
same,inhibition,[7]; at 0.5 µM,-17.4% (inactive) and -5.34% (inactive)
same,inhibition,[7]; [34],-11.2% and -7.19%
same,inhibition,[7]; [35],-20.1% and 0.566%
same,inhibition,[8]; at 0.5 µM,-10.9% (inactive) and -4.29% (inactive)
same,inhibition,[8]; [36],-7.43% and -5.9%
same,inhibition,[8]; [37],-31.6% and -3.68%
same,inhibition,[9]; at 0.5 µM,-20.7% (inactive) and -11.8% (inactive)
same,inhibition,[9]; [26],-25.8% and -7.04%
same,inhibition,[9]; [27],-6.14% and -2.99%
same,inhibition,[10]; at 0.5 µM,-30.9% (inactive) and -9.97% (inactive)
same,inhibition,[10]; [38],-13.1%
same,inhibition,[10]; [39],-3.22% and -1.12%
same,inhibition,[10]; [40],-59.9% and -6.82%
same,inhibition,[10]; [41],8% and 15.6%
same,inhibition,[11]; [42],-29.7% and 12%
same,inhibition,[11]; at 0.5 µM,-22.5% (inactive) and -3.56% (inactive)
same,inhibition,[11]; [43],-4.42% and 12.4%
same,inhibition,[12],2.29% (inactive) and 8.32% (inactive)
same,inhibition,[12]; [44],16.9% and 12.5%
same,inhibition,[12]; [45],-7.65% and 10.5%
same,inhibition,[13]; at 0.5 µM,-9.17% (inactive) and 0.933% (inactive)
same,inhibition,[13]; [46],-6.82% and -1.46%
same,inhibition,"[13]; cisplatin combination, at 5 µM",-105% and 25.2%
same,inhibition,[13]; [47],-19.8% and -24.1%
same,inhibition,"[13]; single agent, at 5 µM",-7.33% and 11.8%
same,inhibition,[14]; at 0.5 µM,2.62% (inactive) and -10.6% (inactive)
same,inhibition,"[14]; cisplatin combo, at 5 µM",-19.2% and 26.8%
same,inhibition,[14]; [48],-14.2% and 7.18%
same,inhibition,[14]; [26],9.23% and 6.5%
same,inhibition,"[14]; single agent, at 5 µM",5.68% and -6.78%
same,inhibition,[15]; at 0.5 µM,-28.2% (inactive) and -6.93% (inactive)
same,inhibition,[15]; [23],-50.8% and -4.55%
same,inhibition,[15]; [24],-18.7% and -8.13%
same,inhibition,"[15]; single agent, at 0.05 µM",-48.6% and -13.2%
same,inhibition,"[15]; single agent, at 5 µM",23.9% and 22.7%
